Assay results reported in PubChem BioAssay (NCI).
About 83,000 compounds went through this panel and 20% of them were active in at least one assay; those are over-represented in the sample as a whole.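 48-hour exposure, single concentration, 96-well plates; percent growth endpoint where 0 means no net growth. Active: below 10.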 Values without a mark were called inactive. Active and inactive are the calls of the source.

What was measured:
Assay in all cases: NCI-60 one-dose screen, 48 h (100 = growth as untreated, 0 = no growth, -100 = all killed)
Settings in all cases: 10 µM unless noted
SK-MEL-2 melanoma = test system: SK-MEL-2 melanoma
EKVX NSCLC = test system: EKVX NSCLC
SN12C renal = test system: SN12C renal
UO-31 renal = test system: UO-31 renal
TK-10 renal = test system: TK-10 renal
ACHN renal = test system: ACHN renal
CAKI-1 renal = test system: CAKI-1 renal
A498 renal = test system: A498 renal
CCRF-CEM leukemia = test system: CCRF-CEM leukemia
MOLT-4 leukemia = test system: MOLT-4 leukemia
SR leukemia = test system: SR leukemia
RPMI-8226 leukemia = test system: RPMI-8226 leukemia
OVCAR-8 ovarian = test system: OVCAR-8 ovarian
OVCAR-5 ovarian = test system: OVCAR-5 ovarian
OVCAR-4 ovarian = test system: OVCAR-4 ovarian
SK-OV-3 ovarian = test system: SK-OV-3 ovarian
IGROV1 ovarian = test system: IGROV1 ovarian
HS 578T breast = test system: HS 578T breast
NCI/ADR-RES ovarian = test system: NCI/ADR-RES ovarian

| SMILES | growth (SK-MEL-2 melanoma) | growth (EKVX NSCLC) | growth (SN12C renal) | growth (UO-31 renal) | growth (TK-10 renal) | growth (ACHN renal) | growth (CAKI-1 renal) | growth (A498 renal) | growth (CCRF-CEM leukemia) | growth (MOLT-4 leukemia) | growth (SR leukemia) | growth (RPMI-8226 leukemia) | growth (OVCAR-8 ovarian) | growth (OVCAR-5 ovarian) [%] | growth (OVCAR-4 ovarian) | growth (SK-OV-3 ovarian) | growth (IGROV1 ovarian) | growth (HS 578T breast) | growth (NCI/ADR-RES ovarian) |
| --- | --- | --- | --- | --- | --- | --- | --- | --- | --- | --- | --- | --- | --- | --- | --- | --- | --- | --- | --- |
| Nn1c(=O)n(-c2cccc(C(F)(F)F)c2)c(=O)c2cc(-c3ccc(F)cc3F)ccc21 | -21.5% (active) | 3.55% (active) | 1.86% (active) | 5.45% (active) | 7.05% (active) | 0.86% (active) | -12.5% (active) | -20.6% (active) | 13.3% | 4.48% (active) | 6.24% (active) | -19.1% (active) | 9.99% (active) | 47.2 | 28.8% | -8.64% (active) | 20.9% | 0.556% (active) | 2.58% (active) |
| CC[C@H](CC[C@@H](C)[C@H]1CC[C@H]2[C@@H]3CC(=O)C4=CC(=O)/C(=C/c5ccc([N+](=O)[O-])cc5)C[C@]4(C)[C@H]3CC[C@]12C)C(C)C | 114% | 109% | 98.4% | 79.6% | 104% | 93.9% | 90.8% | 108% | 56.1% | 84.3% | 84.3% | 83.5% | 100% | 105 | 108% | 124% | 111% | 119% | 106% |
| COC(=O)c1ccc(NC2=C(Cl)C(=O)C(C)=C(C)C2=O)cc1 | 69.1% | 53.2% | 80.2% | 65.1% | 112% | 63.2% | 43.3% | 58.6% | 9.06% (active) | 9.07% (active) | 13.6% | 36.5% | 77.9% | 90.9 | 32.4% | 86.2% | 70.4% | 77.1% | 65.2% |
| CCCCc1nc2c(N)nc3ccccc3c2n1Cc1ccc(OC)cc1 | 71.6% | 58.5% | 71.5% | 40.2% | 68.3% | 76.9% | 52.2% | 35.7% | 60.2% | 36.8% | 46.2% | 34.1% | 67.4% | 82.4 | 58.1% | 74.8% | 56.8% | 79.8% | 59.2% |
| O=C(/C=C/c1cccc(Br)c1)c1cccc(OCCCCOc2cccc(C(=O)/C=C/c3cccc(Br)c3)c2)c1 | 104% | 101% | 99.7% | 91.4% | 115% | 101% | 100% | 113% | 105% | 90.4% | 98.5% | 56.8% | 105% | 104 | 109% | 107% | 101% | 101% | 106% |
| O=c1c2cc(-c3ccc(F)cc3F)ccc2n(Nc2ccccc2)c(=O)n1-c1cccc(C(F)(F)F)c1 | -11.2% (active) | 6.49% (active) | 3.98% (active) | 4.59% (active) | 11.3% | 2.25% (active) | -10.6% (active) | -18.1% (active) | 15.5% | 6.73% (active) | 9.45% (active) | -6.8% (active) | 13.3% | 79.3 | 30.7% | 8.64% (active) | 17.4% | -3.07% (active) | 3.74% (active) |
| CN1CCN(CC#CCn2c3c(c4ccccc42)C[C@]2(C)[C@H]4CC=C5[C@@H]6CC(C)(C)CC[C@]6(C(=O)N6CCOCC6)CC[C@@]5(C)[C@]4(C)CC[C@H]2C3(C)C)CC1 | 119% | 75.2% | 81.1% | 56.5% | 135% | 93% | 64.5% | 92.4% | 35% | 33.9% | -4.82% (active) | 45.5% | 84.8% | 87.2 | 88.1% | 103% | 77.6% | 91.3% | 76.8% |
| O=C(/C=C/c1cc(Cl)ccc1Cl)Nc1ncc(Cc2ccc(Cl)cc2)s1 | 24.4% | 30.2% | 9.91% (active) | 19.3% | 34.1% | 3.59% (active) | 2.37% (active) | -32.8% (active) | 11.1% | 15.2% | 14% | 16.2% | 1.15% (active) | 23.9 | 30.4% | 35.6% | 5.94% (active) | 6.99% (active) | -5.33% (active) |
| Brc1ccc2[nH]cc(-c3nn4cc(-c5nccs5)nc4s3)c2c1 | 81.4% | 64.9% | 71.1% | -48.1% (active) | 98.3% | 3.16% (active) | -36.8% (active) | 47.5% | 17.1% | 16.5% | 45.2% | 4.55% (active) | 10.5% | 67.5 | -4% (active) | 61.5% | 32% | -0.729% (active) | 15.8% |
| CCS(=O)(=O)Nc1ccc(C(=O)CC2(O)C(=O)Nc3ccccc32)cc1 (stereo not given) | 113% | 91.8% | 97.4% | 67.7% | 122% | 95.3% | 82.6% | 103% | 99.7% | 102% | 99.2% | 101% | 101% | 102 | 108% | 105% | 90% | 104% | 96.7% |
| C[C@]12CC[C@H]3[C@@H](CC=C4C[C@@H](O)CC[C@@]43C)[C@@H]1CC[C@@H]2[C@](C)(O)CCc1cccnc1 | 79.8% | 36.7% | 79.9% | 63.8% | 84.3% | 60.7% | 69.1% | 72.8% | 59.8% | 48.9% | 32.3% | 33.1% | 62% | 113 | 21.9% | 82.8% | 81.3% | 56% | 65.9% |
| CCOC(=O)c1cccnc1Nc1ccc(NC(=O)Nc2ccc(Cl)c(C(F)(F)F)c2)cc1 | 37.2% | 40.6% | 51.3% | 34.1% | 40.3% | 35.3% | 22.6% | 41.3% | 29.5% | 24.9% | 54% | 16% | 39.3% | 85.7 | 42.8% | 70.1% | 29.9% | 84.5% | 35.3% |
| C/C(=N\NC(N)=S)c1nnn(-c2ccc([N+](=O)[O-])cc2)c1C | 110% | 62.4% | 94.5% | 70.5% | 98.7% | 97% | 90.8% | 94% | 101% | 105% | 110% | 103% | 98.6% | 98.7 | 108% | 104% | 100% | 96.3% | 98.8% |
| N#Cc1nc(-c2ccc(Cl)cc2)oc1N1CCC(S(=O)(=O)N2CCOCC2)CC1 | 114% | 105% | 94.1% | 73.2% | 113% | 100% | 89.7% | 102% | 108% | 104% | 88.6% | 105% | 101% | 102 | 100% | 119% | 90.5% | 105% | 100% |
| C=C(C=O)[C@@H]1CC[C@]2(C(=O)O)CC[C@]3(C)C(CC[C@@H]4[C@@](C)(CCC#N)[C@H](C(=C)C=O)CC[C@]43C)[C@@H]12 (stereo not given in full) | 61.1% | 100% | 66.4% | 32.8% | 128% | 51.8% | 17.8% | 96.9% | 2.89% (active) | 5.55% (active) | 0.41% (active) | -8.52% (active) | -9.95% (active) | 127 | 18.7% | 126% | 14.6% | 47.1% | 5.79% (active) |
